Test [1] concerns PRMT1 (protein arginine N-methyltransferase 1). Put plainly: PRMT1 binders on small-molecule microarrays, primary screen, biochemical, small-molecule microarray, 635 nm fluorescence (AID 1088).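 Further: binding of Prmt1 protein to compounds spotted on small-molecule microarray slides.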 To be noted: small-molecule microarray binding, higher = more signal.
The nature of test [2]: yeast growth modulation, basal conditions, primary screen, YJM789 clinical isolate, OD600, 24 h (AID 1089).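 Further: growth of clinical yeast isolate S. cerevisiae YJM 789 seeded 1000 cells per well; test concentration not given here.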 To be noted: S. cerevisiae YJM789 growth, higher = more signal, called active from +8 up or from −8 down.
A short description of test [3]: fission yeast growth modulation, primary screen, strain 972, OD600, 24 h, no modulator (AID 1090).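 Further: basal condition with compound alone and no growth modifier present; test concentration not given here.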 To be noted: S. pombe 972 growth, higher = more signal, called active from +8 up or from −8 down.
Test [4] is described as follows: S. cerevisiae growth modulation with rapamycin, primary screen, strain BY4716, OD600, 96 h (AID 1091). Further: test concentration not given here. To be noted: higher = more signal, called active from +8 up or from −8 down.
In test [5] the target is Torsin-1A-interacting protein 2 (Homo sapiens) (UniProt Q8NFQ8). Put plainly: LULL1 binders on small-molecule microarray, primary screen, cell lysate, human LULL1 lysate, 635/667 nm fluorescence (AID 1092).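 Further: probe is lysate of COS7 cells overexpressing human LULL1; score merges per-feature 667 nm fluorescence with signal-to-noise.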 To be noted: hLULL1 lysate binding, 635 nm fluorescence, higher = more signal.
Chain of Torsin-1A-interacting protein 2 (Homo sapiens) (Q8NFQ8 whole entry, looked up): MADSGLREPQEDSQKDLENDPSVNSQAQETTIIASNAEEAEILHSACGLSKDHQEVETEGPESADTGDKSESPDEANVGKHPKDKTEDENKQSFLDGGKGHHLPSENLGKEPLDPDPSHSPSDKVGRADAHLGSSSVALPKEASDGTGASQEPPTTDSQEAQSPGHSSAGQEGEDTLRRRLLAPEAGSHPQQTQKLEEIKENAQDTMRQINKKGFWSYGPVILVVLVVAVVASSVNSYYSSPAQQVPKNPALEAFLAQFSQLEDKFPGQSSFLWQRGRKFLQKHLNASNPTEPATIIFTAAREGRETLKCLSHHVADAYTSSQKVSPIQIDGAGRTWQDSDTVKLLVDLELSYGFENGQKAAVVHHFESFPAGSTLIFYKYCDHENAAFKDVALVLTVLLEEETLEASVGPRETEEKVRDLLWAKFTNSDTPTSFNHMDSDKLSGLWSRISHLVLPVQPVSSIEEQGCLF
Test [6] is described as follows: E. coli growth modulation, two-sided OD650, primary screen, E. coli filamentation project, strain DRC41, 24 h (AID 1093).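 Further: MC1000 strain lacking acrAB efflux and sulA so SOS filamentation is blocked; test concentration not given here.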 As to conditions: OD650, 24 h, higher = more signal, called active from +8 up or from −8 down.
Test [7] is described as follows: small-molecule microarray binders of probe aLefty2, primary screen, biochemical, biotinylated probe, 635/667 nm fluorescence (AID 1094).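 Further: score merges spot fluorescence near 667 nm with spot signal-to-noise ratio.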 As to conditions: higher = more signal.
Test [8] deals with Noggin (protein binding on small-molecule microarray). Nature of the test: Noggin binders on small-molecule microarray, primary screen, biochemical, 635/667 nm fluorescence (AID 1095).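 Further: score merges 667 nm feature fluorescence with signal to noise over triplicate slides.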 As to conditions: 635 nm fluorescence, higher = more signal.
The target in test [9] is Neurogenic locus notch homolog protein 3 (Homo sapiens) (UniProt Q9UM47). Put plainly: NOTCH3 binders on small-molecule microarray, primary screen, biochemical, 635/667 nm fluorescence (AID 1096). As to conditions: NOTCH3 binding, 635 nm fluorescence, higher = more signal.
Chain of Neurogenic locus notch homolog protein 3 (Homo sapiens) (Q9UM47 whole entry, looked up): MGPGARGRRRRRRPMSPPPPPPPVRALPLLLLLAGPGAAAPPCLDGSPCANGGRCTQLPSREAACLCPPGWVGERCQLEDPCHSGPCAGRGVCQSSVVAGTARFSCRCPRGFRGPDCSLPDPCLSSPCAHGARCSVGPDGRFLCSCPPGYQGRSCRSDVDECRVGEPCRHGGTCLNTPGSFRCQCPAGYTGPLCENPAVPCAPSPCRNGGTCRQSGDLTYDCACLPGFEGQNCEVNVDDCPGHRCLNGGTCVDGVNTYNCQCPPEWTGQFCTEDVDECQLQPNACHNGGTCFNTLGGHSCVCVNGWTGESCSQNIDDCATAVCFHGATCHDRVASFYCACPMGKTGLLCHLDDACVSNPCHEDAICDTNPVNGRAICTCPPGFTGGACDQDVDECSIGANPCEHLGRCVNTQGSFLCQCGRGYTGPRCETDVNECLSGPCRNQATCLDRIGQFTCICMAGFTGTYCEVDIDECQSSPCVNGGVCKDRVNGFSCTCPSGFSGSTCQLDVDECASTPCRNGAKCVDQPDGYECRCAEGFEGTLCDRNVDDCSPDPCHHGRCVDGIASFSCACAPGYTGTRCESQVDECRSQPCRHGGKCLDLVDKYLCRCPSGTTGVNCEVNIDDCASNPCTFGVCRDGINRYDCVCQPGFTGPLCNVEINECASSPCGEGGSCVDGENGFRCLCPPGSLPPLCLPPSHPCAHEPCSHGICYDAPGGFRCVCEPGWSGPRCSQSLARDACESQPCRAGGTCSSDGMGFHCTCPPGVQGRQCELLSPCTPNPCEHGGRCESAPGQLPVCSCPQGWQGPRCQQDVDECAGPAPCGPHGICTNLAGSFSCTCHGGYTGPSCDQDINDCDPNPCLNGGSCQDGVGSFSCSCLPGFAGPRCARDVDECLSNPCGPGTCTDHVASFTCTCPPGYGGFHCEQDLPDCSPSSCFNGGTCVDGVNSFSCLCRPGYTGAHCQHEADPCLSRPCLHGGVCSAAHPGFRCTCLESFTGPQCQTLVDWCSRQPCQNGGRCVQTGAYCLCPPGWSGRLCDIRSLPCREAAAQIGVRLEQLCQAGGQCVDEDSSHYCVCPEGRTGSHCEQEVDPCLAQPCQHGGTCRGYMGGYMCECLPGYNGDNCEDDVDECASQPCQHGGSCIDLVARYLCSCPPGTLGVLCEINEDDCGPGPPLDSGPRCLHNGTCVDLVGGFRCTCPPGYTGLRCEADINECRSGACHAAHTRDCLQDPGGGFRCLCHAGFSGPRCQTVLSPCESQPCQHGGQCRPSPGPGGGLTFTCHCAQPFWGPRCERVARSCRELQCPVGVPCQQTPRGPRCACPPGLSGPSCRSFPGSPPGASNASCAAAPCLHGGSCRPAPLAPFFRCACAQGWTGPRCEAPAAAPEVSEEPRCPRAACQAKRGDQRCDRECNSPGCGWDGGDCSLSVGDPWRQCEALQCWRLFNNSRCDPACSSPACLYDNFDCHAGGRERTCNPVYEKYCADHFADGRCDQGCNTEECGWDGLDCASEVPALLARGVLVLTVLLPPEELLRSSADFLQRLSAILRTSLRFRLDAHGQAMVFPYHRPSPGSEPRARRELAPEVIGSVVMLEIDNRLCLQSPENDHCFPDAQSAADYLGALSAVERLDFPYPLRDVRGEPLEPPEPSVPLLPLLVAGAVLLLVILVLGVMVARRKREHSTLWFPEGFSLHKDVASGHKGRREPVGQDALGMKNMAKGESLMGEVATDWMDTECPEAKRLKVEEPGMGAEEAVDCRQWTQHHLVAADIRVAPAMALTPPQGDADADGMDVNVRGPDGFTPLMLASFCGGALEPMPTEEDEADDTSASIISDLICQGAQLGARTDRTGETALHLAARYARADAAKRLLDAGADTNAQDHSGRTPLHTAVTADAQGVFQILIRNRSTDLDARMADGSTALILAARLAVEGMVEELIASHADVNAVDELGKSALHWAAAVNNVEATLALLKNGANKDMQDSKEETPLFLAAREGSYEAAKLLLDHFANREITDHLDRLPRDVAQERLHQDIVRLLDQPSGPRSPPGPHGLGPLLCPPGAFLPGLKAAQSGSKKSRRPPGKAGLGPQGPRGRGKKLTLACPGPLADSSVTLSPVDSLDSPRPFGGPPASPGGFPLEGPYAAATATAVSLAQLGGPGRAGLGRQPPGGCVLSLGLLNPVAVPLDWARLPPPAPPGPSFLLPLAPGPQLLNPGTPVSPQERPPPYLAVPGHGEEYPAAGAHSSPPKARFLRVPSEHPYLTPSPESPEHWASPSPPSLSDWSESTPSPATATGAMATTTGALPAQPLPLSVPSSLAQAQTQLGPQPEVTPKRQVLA
Test [10] is described as follows: small-molecule microarray binders of probe aEGFR, primary screen, biochemical, biotinylated probe, 635/667 nm fluorescence (AID 1097).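 Further: probe is a biotinylated anti-EGFR antibody binding compounds printed on slides; score combines fluorescence near 667 nm and signal to noise of each spot.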 As to conditions: higher = more signal.
Test [11] concerns Plasmodium falciparum Sir2 (PF13_0152, Sir2A). Nature of the test: pfSir2 binders on small-molecule microarrays, primary screen, biochemical, small-molecule microarray, 635 nm fluorescence (AID 1098).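 Further: score merges spot fluorescence intensity with its signal-to-noise ratio.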 To be noted: small-molecule microarray binding, fluorescence 635 nm; higher = more signal.
Test [12] can be described thus: small-molecule microarray binders of probe aDKK1, primary screen, biochemical, biotinylated probe, 635/667 nm fluorescence (AID 1099).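 Further: score merges 667nm spot fluorescence with signal to noise across triplicate slides; reference of the scale not given here.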 As to conditions: higher = more signal.
Test [13] is described as follows: small-molecule microarray binders of probe aCHRDL2, primary screen, biochemical, biotinylated probe, 635/667 nm fluorescence (AID 1100). As to conditions: higher = more signal.
Test [14] in a line: splicing luciferase reporter signal modulators, primary screen, spliceosome inhibition project, cell-based, HEK293, splice +/- reporter (AID 1101).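 Further: HEK293 cells carrying a splicing-competent luciferase reporter gene; test concentration not given here.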 As to conditions: luminescence, 24 h, higher = more signal, called active from +8 up or from −8 down. (In general: A reporter such as luciferase makes a cellular process visible.)
Test [15] concerns the target Fibroblast growth factor 10 (Homo sapiens) (UniProt O15520). Nature of the test: FGF10 binders on small-molecule microarrays, primary screen, biochemical, small-molecule microarray, 635 nm fluorescence (AID 1102). To be noted: FGF10 binding, fluorescence 635 nm, higher = more signal.
Test [16] deals with glycogen synthase kinase-3 (GSK3A per assay name; protocol says GSK3B). Nature of the test: GSK3 binders on small-molecule microarrays, primary screen, biochemical, small-molecule microarray, 635 nm fluorescence, GSK3A (AID 1103). Further: the record names both GSK3A and GSK3B. To be noted: small-molecule microarray binding, fluorescence 635 nm; higher = more signal.
The target of test [17] is Epidermal growth factor receptor (Homo sapiens) (UniProt P00533). Nature of the test: EGFR binders on small-molecule microarrays, primary screen, biochemical, small-molecule microarray, 635 nm fluorescence (AID 1104).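 Further: score merges 667 nm emission intensity with spot signal to noise over triplicate slides.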 To be noted: EGFR binding, higher = more signal.
Chain of Epidermal growth factor receptor (Homo sapiens) (P00533 whole entry, looked up): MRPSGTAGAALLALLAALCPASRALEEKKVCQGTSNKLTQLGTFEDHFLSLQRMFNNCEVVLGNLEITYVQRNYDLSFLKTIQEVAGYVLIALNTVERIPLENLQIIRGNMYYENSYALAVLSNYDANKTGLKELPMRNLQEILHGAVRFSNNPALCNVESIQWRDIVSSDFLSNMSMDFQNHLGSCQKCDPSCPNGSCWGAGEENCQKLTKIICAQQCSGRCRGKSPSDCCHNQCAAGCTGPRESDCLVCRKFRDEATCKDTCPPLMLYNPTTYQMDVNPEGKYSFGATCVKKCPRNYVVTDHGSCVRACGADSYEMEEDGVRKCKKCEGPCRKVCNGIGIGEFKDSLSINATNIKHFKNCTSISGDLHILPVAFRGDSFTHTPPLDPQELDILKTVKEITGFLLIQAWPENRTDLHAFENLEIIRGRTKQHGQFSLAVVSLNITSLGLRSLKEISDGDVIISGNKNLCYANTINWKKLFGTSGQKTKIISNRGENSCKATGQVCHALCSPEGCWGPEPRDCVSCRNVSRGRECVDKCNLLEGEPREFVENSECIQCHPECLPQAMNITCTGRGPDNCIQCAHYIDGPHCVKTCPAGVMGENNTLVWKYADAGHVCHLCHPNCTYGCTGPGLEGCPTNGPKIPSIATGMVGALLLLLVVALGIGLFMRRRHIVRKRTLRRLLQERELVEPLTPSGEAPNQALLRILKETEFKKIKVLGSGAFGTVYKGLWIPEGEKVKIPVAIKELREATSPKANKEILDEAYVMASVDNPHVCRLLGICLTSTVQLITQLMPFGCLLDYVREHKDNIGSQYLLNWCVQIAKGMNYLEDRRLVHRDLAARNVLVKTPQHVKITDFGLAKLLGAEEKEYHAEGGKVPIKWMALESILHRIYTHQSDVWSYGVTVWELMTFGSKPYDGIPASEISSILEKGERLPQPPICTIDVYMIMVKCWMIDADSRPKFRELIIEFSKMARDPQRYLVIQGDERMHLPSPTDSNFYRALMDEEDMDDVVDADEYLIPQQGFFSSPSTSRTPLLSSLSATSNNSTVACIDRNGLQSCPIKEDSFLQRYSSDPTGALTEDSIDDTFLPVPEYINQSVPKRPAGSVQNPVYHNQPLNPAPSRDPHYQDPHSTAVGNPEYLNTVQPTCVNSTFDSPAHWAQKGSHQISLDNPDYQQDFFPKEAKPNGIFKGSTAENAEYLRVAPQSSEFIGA
Test [18] deals with Follistatin-related protein 3 (Homo sapiens) (UniProt O95633). Nature of the test: FSTL3 binders on small-molecule microarrays, primary screen, biochemical, small-molecule microarray, 635 nm fluorescence (AID 1105).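 Further: score merges emission near 667 nm and signal to noise per printed spot across three slides.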 To be noted: FSTL3 binding, higher = more signal.
Chain of Follistatin-related protein 3 (Homo sapiens) (O95633 whole entry, looked up): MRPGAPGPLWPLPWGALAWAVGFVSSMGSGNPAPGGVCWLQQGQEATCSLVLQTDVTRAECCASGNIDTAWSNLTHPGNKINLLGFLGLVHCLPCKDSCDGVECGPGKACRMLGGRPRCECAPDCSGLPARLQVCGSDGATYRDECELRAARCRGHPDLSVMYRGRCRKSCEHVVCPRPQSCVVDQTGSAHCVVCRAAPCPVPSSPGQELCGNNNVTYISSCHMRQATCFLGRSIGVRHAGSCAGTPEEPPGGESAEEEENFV
For test [19], the target named is Dickkopf-related protein 1 (Homo sapiens) (UniProt O94907). Nature of the test: DKK1 binders on small-molecule microarrays, primary screen, biochemical, small-molecule microarray, 635 nm fluorescence scan (AID 1106).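 Further: score merges emission near 667 nm with signal to noise over three replicate slides.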 To be noted: DKK1 binding, higher = more signal.
Chain of Dickkopf-related protein 1 (Homo sapiens) (O94907 whole entry, looked up): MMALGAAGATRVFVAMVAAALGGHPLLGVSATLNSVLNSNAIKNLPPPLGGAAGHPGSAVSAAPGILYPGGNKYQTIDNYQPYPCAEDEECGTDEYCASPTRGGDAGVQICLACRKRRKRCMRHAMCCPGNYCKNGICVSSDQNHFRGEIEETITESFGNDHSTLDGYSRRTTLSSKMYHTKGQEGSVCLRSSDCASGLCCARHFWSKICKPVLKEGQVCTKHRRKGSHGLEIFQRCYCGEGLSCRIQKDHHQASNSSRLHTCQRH
Test [20] concerns Inhibin beta A chain (activin A). Put plainly: INHBA (activin A) binders on microarrays, primary screen, biochemical, small-molecule microarray, 635 nm fluorescence scan (AID 1107).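 Further: mouse activin A protein probed at 4.33 µg/mL on printed slides; score merges bound-protein fluorescence near 667 nm with spot signal-to-noise.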 As to conditions: small-molecule microarray binding, higher = more signal.

The source made the active and inactive calls.

Chain of Fibroblast growth factor 10 (Homo sapiens) (O15520 whole entry, looked up): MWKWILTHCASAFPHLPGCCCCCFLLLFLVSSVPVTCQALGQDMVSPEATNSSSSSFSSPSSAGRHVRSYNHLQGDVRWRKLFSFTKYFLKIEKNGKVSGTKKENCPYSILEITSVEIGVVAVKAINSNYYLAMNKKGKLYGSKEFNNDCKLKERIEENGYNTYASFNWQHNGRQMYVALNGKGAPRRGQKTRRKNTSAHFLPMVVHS

With `O=C1[C@H]2[C@H]3[C@H](O)[C@H](O)CC(=NOC[C@@H](O)COCc4ccco4)[C@@H]3CC[C@H]2C(=O)N1c1ccc(F)cc1F`, the composite z-score in [1] was 0.601; in test [5], -1.34; in test [7], -0.223; in test [8], 1.01; in test [9], 0.0986; in [10] it was -0.0828. For the same compound, the composite z-score in test [11] was 0.365; in [12], -0.399; in test [13], -0.712; in test [15], 0.579; in [16] it was 0.318; in test [17] it was 0.931. In addition, the results for the composite z-score in [18], in test [19] and in test [20] were 0.499, 0.671 and 0.574, respectively. Also, the z-score is -0.236 (inactive) in [2]; 0.0766 (inactive) in [3]; -1.25 (inactive) in [4]; 0.363 (inactive) in test [6]; 0.237 (inactive) in test [14].
On to `CC(C)OC(=O)C=C1C[C@@H](c2ccc(C#N)cc2)O[C@@H](c2ccc(C#N)cc2)O1`, for which the composite z-score in test [1] was found to be 1.55; in test [5], 3.36; in [7], 0.314; in [8], 0.747; in test [9] it was 1.06; in test [10], 0.11. Moreover, the composite z-score in test [11] amounted to 1.07; in test [12] it was 0.738; in test [13], 0.407; in [15] it was 1.44; in test [16] it was 1.29; in [17], 0.87. Besides, the composite z-score in test [18] is 1.4; in test [19] it was 0.189; in test [20], -0.106. Further, the z-score is 0.149 (inactive) in test [2]; -2.93 (inactive) in test [3]; 1.01 (inactive) in test [4]; 0.554 (inactive) in test [6]; -0.159 (inactive) in test [14].
With `O=C1[C@H]2[C@H]3[C@H](O)[C@H](O)CC(=NOCc4ccccc4)[C@H]3CC[C@H]2C(=O)N1c1ccc(F)cc1F`, the composite z-score was -0.129 in [1]; -0.089 in test [5]; -0.373 in [7]; -0.153 in [8]; -0.367 in test [9]; -0.0936 in test [10]. The composite z-score in test [11] is -0.183; in [12] it was -0.268; in test [13] it was -0.675; in test [15], 0.266; in [16] it was 0.167; in [17], 0.534. For the same compound, the results for the composite z-score in [18], in test [19] and in [20] were -0.0913, 0.0949 and -0.364, respectively. In addition, the z-score was -1.3 (inactive) in test [2]; -0.128 (inactive) in test [3]; -0.982 (inactive) in [4]; 0.358 (inactive) in [6]; -0.772 (inactive) in [14].
For the compound `O=C1C2=CC[C@H]3C(=O)N(Cc4ccc5c(c4)OCO5)C(=O)[C@H]3[C@H]2[C@H](O)[C@@H]2O[C@H]12`, the composite z-score in test [1] was -1.05; in test [5], 0.24; in test [7] it was -0.166; in test [8], 0.616; in test [9], 0.632; in test [10], 0.0083. Further, the composite z-score in test [11] was 0.557; in test [12], -0.141; in test [13], -0.51; in test [15], 0.385; in test [16] it was 0.526; in test [17], 0.65. Besides, the composite z-score came out at 0.459 in [18], 0.347 in test [19] and 0.29 in test [20]. In addition, the z-score in test [2] is -0.108 (inactive); in test [3] it was -0.682 (inactive); in [4], -0.611 (inactive); in test [6], 0.347 (inactive); in test [14], 0.867 (inactive).
`CCCC[C@H]1OB(O)C[C@H]2C1=C(C)C[C@H]1C(=O)N(C)C(=O)[C@H]12`: the composite z-score is 0.95 in [1]; 1.2 in test [5]; -0.166 in test [7]; 0.622 in test [8]; 0.959 in test [9]; -0.12 in [10]. The composite z-score in test [11] was 0.0529; in test [12], -0.0166; in test [13], -0.372; in test [15], 0.944; in test [16], 0.774; in test [17], 0.259. The composite z-score worked out at 1.27 in [18], 0.558 in [19] and 0.131 in test [20]. Besides, the z-score is -0.334 (inactive) in test [2]; -0.698 (inactive) in test [3]; -0.762 (inactive) in [4]; -0.889 (inactive) in test [6]; 0.238 (inactive) in test [14].

Values taken from PubChem BioAssay.
